The structures appear in SMILES notation. About 14,000 (4.5%) of roughly 310,000 compounds showed an effect of 50% or more. Effects have a minus sign here. The sample holds strong results, similar compounds and a random draw of the others, so the mix is not that of the screen.
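Further: peak tail current of the secondary pulse compared with the same well before compound.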

The target in this assay is human ether-à-go-go-related gene (hERG) potassium channel (human, UniProt Q12809). The assay can be described thus: primary screen, population patch clamp on CHO cells stably expressing hERG; higher = less effect of the substance.
human ether-à-go-go-related gene (hERG) potassium channel, sequence (Q12809 whole entry, looked up): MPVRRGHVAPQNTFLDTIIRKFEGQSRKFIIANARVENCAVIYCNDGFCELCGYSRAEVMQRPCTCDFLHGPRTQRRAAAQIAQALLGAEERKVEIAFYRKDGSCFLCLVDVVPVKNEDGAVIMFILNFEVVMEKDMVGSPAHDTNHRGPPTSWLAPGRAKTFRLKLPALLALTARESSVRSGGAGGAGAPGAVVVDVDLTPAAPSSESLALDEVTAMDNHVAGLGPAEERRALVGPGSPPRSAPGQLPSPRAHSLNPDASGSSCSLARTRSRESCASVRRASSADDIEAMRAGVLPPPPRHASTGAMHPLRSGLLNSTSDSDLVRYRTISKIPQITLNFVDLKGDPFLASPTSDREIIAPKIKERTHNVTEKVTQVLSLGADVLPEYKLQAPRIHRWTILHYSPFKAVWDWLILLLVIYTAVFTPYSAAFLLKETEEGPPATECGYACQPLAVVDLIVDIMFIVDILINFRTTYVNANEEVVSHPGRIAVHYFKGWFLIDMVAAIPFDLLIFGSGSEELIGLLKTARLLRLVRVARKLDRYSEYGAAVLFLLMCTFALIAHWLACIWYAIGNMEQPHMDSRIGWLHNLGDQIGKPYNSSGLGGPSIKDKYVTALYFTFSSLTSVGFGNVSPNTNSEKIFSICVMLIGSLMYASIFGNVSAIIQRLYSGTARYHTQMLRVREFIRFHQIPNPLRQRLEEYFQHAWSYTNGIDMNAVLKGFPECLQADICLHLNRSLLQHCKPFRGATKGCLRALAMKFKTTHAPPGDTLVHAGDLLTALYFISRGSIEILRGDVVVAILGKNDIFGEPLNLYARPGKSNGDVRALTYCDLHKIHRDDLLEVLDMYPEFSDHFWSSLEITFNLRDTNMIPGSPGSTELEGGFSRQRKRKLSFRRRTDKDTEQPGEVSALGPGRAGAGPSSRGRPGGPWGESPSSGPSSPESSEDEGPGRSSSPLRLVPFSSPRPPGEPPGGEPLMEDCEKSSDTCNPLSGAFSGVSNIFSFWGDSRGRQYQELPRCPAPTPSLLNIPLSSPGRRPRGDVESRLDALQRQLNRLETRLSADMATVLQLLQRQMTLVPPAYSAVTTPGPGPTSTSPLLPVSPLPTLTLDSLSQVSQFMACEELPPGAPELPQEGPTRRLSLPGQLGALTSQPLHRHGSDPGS
As to `Cc1c(C(c2ccc(O)cc2)c2c(C)n(C)n(-c3ccccc3)c2=O)c(=O)n(-c2ccccc2)n1C`, the “hERG current change (%, negative = inhibition) at 10uM” value is -7.93%.

Turning to `N=c1c2c(-c3ccccc3)c(-c3ccccc3)n(Cc3ccco3)c2ncn1CCN1CCOCC1`, the “hERG current change (%, negative = inhibition) at 10uM” value is given as -75.9%.

In the case of `COc1ccc2c(c1)c(=O)c(C(=O)c1ccc(C)cc1)cn2CC(=O)Nc1ccc(F)cc1`, the “hERG current change (%, negative = inhibition) at 10uM” value stood at -10.1%.

For the compound `O=C1Nc2ccccc2C1(O)c1ccccc1O` (centres unmarked), the “hERG current change (%, negative = inhibition) at 10uM” value is given as 34.6%.

As to `O=C(Nc1c2c(nn1-c1ccc(F)cc1)CS(=O)C2)C12CC3CC(CC(C3)C1)C2` (centres unmarked), the “hERG current change (%, negative = inhibition) at 10uM” value is listed as 16.7%.

For the compound `O=C(NCc1ccccc1Cl)c1cc2c(s1)CS(=O)(=O)C2`, the “hERG current change (%, negative = inhibition) at 10uM” value is given as -4.86%.

As for `CCCN=Cc1c(CCC)[nH]n(-c2nc3ccccc3s2)c1=O`, the “hERG current change (%, negative = inhibition) at 10uM” value is on record as -66.9%.

Consider `COc1cccc(C(=O)NC2CCN(CC(=O)Nc3cccc(C)c3C)CC2)c1`, for which the “hERG current change (%, negative = inhibition) at 10uM” value is given as 32.2%.

For the compound `O=C(c1cccs1)N1CCN(c2ccc([N+](=O)[O-])cc2F)CC1`, the “hERG current change (%, negative = inhibition) at 10uM” value is -56.8%.

`CN1CCN(C(=O)C2CCCN(S(=O)(=O)c3ccc(F)cc3)C2)CC1` (centres unmarked): the “hERG current change (%, negative = inhibition) at 10uM” value was 19.9%.

With `CNC(=S)N(CCc1cccc(C)c1)Cc1cc2cc(OC)c(OC)cc2[nH]c1=O`, the “hERG current change (%, negative = inhibition) at 10uM” value was found to be -16.7%.

Turning to `Cc1cc(C)c2nc(N(CCN(C)C)C(=O)c3ccc4ccccc4c3)sc2c1.Cl`, the “hERG current change (%, negative = inhibition) at 10uM” value was determined as 11.6%.

With `CC(C)Cn1c(-c2ccco2)nc2c(c(=O)c3ccccc3n2C)c1=O`, the “hERG current change (%, negative = inhibition) at 10uM” value was -59.3%.

As to `CSc1cccc(CN2CCCC(CNC(=O)c3ccco3)C2)c1` (centres unmarked), the “hERG current change (%, negative = inhibition) at 10uM” value was -91.9%.

Turning to `COc1cc(-c2nc(CN3CCN(c4ncccn4)CC3)c(C)o2)ccc1F`, the “hERG current change (%, negative = inhibition) at 10uM” value was -9.65%.

Take `COc1ccc([C@@H](C)NC(=O)c2ccc3oc(C(C)C)nc3c2)cc1`: the “hERG current change (%, negative = inhibition) at 10uM” value is given as 26.1%.

As to `CCCCc1nc(Cl)c(C#N)c2c1CSC(C)(C)C2`, the “hERG current change (%, negative = inhibition) at 10uM” value is on record as -13.1%.

`Cn1c(=O)cc(OCCCC(=O)NCc2ccc(F)cc2Cl)c2ccccc21`: the “hERG current change (%, negative = inhibition) at 10uM” value turned out to be -15.1%.

`O=C(NCc1ccccc1)C1=C[C@H](c2csc3ccccc23)C[C@H](OCCCCO)O1`: the “hERG current change (%, negative = inhibition) at 10uM” value was -12.5%.

Regarding `CC(=O)Nc1c(Nc2ccccc2)c2ccccc2oc1=O`, the “hERG current change (%, negative = inhibition) at 10uM” value is recorded as 3.92%.

Regarding `COc1cc(/C=N/NC(=O)c2ccncc2)ccc1OCCN1CCCCC1`, the “hERG current change (%, negative = inhibition) at 10uM” value is given as -3.37%.

For `COc1ccccc1N1CCN(C2CCCN(C(=O)c3cccc(-c4ccco4)c3)C2)CC1` (centres unmarked), the “hERG current change (%, negative = inhibition) at 10uM” value worked out at -36.1%.

As for `C=CCSc1nc(=O)n2ccc(C)cc2n1`, the “hERG current change (%, negative = inhibition) at 10uM” value is on record as -22.9%.

`CN(Cc1cccc(C(F)(F)F)c1)C(=O)C1CCC(=O)N(CC2CCCCC2)C1` (centres unmarked): the “hERG current change (%, negative = inhibition) at 10uM” value came to -6.77%.

As to `COc1ccc(/C=N/OC(=O)Nc2ccccc2)cc1[N+](=O)[O-]`, the “hERG current change (%, negative = inhibition) at 10uM” value is on record as -58.4%.

In the case of `FC(F)(F)c1cccc(Cc2noc(CN3CCSCC3)n2)c1`, the “hERG current change (%, negative = inhibition) at 10uM” value is 0.814%.

With `Brc1c(-c2ccccc2)nc2n1Cc1ccccc1-2`, the “hERG current change (%, negative = inhibition) at 10uM” value is 21.8%.

`Cc1[nH]n(-c2ccc([N+](=O)[O-])cc2)c(=O)c1C=NCC1CCCO1` (centres unmarked): the “hERG current change (%, negative = inhibition) at 10uM” value came to 0.91%.

Consider `O=C(CSc1ccc2nnc(-c3ccc(Cl)cc3)n2n1)N1CCCc2ccccc21`, for which the “hERG current change (%, negative = inhibition) at 10uM” value is recorded as 1.71%.

For the compound `Cc1cc(C)cc(OCC(=O)O/N=C(\N)Cc2ccc([N+](=O)[O-])cc2)c1`, the “hERG current change (%, negative = inhibition) at 10uM” value was -2.56%.

For the compound `COc1ccc(S(=O)(=O)Cc2ccc(C(=O)N3CCc4ccccc4C3)o2)cc1`, the “hERG current change (%, negative = inhibition) at 10uM” value was -59%.

For the compound `CCc1ccccc1NC(=O)CN(C)C(=O)CSc1nc2cc(Cl)ccc2s1`, the “hERG current change (%, negative = inhibition) at 10uM” value is on record as 17.8%.

Consider `COc1ccc(-n2nc(C(=O)NCc3ccco3)c3c4ccccc4n(C)c3c2=O)cc1`, for which the “hERG current change (%, negative = inhibition) at 10uM” value was 18.1%.

`Cc1cc(=O)n(C)c(=O)n1CCCCCN1CCCC1.O=C(O)C(=O)O`: the “hERG current change (%, negative = inhibition) at 10uM” value is recorded as 5.16%.

In the case of `CCOc1ccc(Nc2nc(NCCN3CCOCC3)nc(OC)n2)cc1`, the “hERG current change (%, negative = inhibition) at 10uM” value was -63.8%.

In the case of `COc1ccc(C[C@@H]2CN3C(=NC[C@@H]3Cc3ccc(O)cc3)N2C[C@H](C)NC(=O)CCC2CCCCC2)cc1`, the “hERG current change (%, negative = inhibition) at 10uM” value is -80.6%.

In the case of `COc1ccc(-n2c(Cc3cccn3C)nnc2SCC(=O)Nc2ccccc2)cc1`, the “hERG current change (%, negative = inhibition) at 10uM” value was -19.5%.

For the compound `C=CCOc1ccc(/C=N/NC(=O)CN2CCOCC2)cc1OCC`, the “hERG current change (%, negative = inhibition) at 10uM” value is reported as 12.4%.

Turning to `COc1ccc(/C=C/C(=O)NC2CCN(Cc3ccccc3)CC2)cc1OC`, the “hERG current change (%, negative = inhibition) at 10uM” value is on record as -29%.

Turning to `CCOc1cccc(OCCOCCN(C)C)c1.O=C(O)C(=O)O`, the “hERG current change (%, negative = inhibition) at 10uM” value was 0.719%.

Take `Cn1c(Sc2ccc([N+](=O)[O-])cc2C(F)(F)F)nnc1-c1ccccc1`: the “hERG current change (%, negative = inhibition) at 10uM” value is given as -55%.

Consider `CCN1CCN(CCCN(Cc2ccco2)C(=S)Nc2ccccc2Cl)CC1`, for which the “hERG current change (%, negative = inhibition) at 10uM” value was -53.5%.

In the case of `Cc1cc(C)nc(CCNC(=O)c2cc(COc3c(F)cccc3F)on2)n1`, the “hERG current change (%, negative = inhibition) at 10uM” value was found to be 4.72%.

Turning to `COc1ccc(-n2c(=O)c3ccccc3n(CC(=O)c3ccccc3)c2=O)cc1OC`, the “hERG current change (%, negative = inhibition) at 10uM” value was -1.32%.

Consider `O=C(O)/C=C/c1cccc(NC(=O)c2ccccc2)c1`, for which the “hERG current change (%, negative = inhibition) at 10uM” value worked out at 9.14%.

In the case of `CN(CC(=O)Nc1ccc(F)c(F)c1)S(=O)(=O)c1cccc2nsnc12`, the “hERG current change (%, negative = inhibition) at 10uM” value is on record as -26.1%.

For the compound `C/C(=N\Nc1ccc(Cl)c(C(=O)O)c1)c1ccccn1`, the “hERG current change (%, negative = inhibition) at 10uM” value is 5.73%.

For the compound `CC(C(=O)OCC(=O)c1ccccc1)N1C(=O)C2C3CCC(C3)C2C1=O` (centres unmarked), the “hERG current change (%, negative = inhibition) at 10uM” value was determined as 10.5%.

With `Cc1ccc(C(C#N)c2ccc3c(C(F)(F)F)cc(C(F)(F)F)nc3n2)cc1` (centres unmarked), the “hERG current change (%, negative = inhibition) at 10uM” value is listed as 11.1%.

With `OC(COCc1ccco1)CN1CCN(C(c2ccccc2)c2ccccc2)CC1` (centres unmarked), the “hERG current change (%, negative = inhibition) at 10uM” value is listed as -73.4%.

With `O=C(NCCCn1ccnc1)c1ccc(Br)c(S(=O)(=O)N2CCOCC2)c1`, the “hERG current change (%, negative = inhibition) at 10uM” value is listed as -7.41%.

Consider `OC(Cn1c2ccccc2c2ccccc21)C[n+]1cccc2ccccc21.[O-][Cl+3]([O-])([O-])[O-]` (centres unmarked), for which the “hERG current change (%, negative = inhibition) at 10uM” value is -33.5%.

Regarding `Cc1cccc(-c2nnc3n2N=C(c2ccccc2Br)CS3)c1`, the “hERG current change (%, negative = inhibition) at 10uM” value is recorded as -14.4%.

On to `O=C(CCC(=O)n1ncc2ccccc21)NCc1ccc(F)cc1`, for which the “hERG current change (%, negative = inhibition) at 10uM” value is recorded as -18.1%.

On to `CN(C(=O)CSc1nnnn1-c1ccc(O)cc1)C1CCS(=O)(=O)C1` (centres unmarked), for which the “hERG current change (%, negative = inhibition) at 10uM” value is listed as 14.8%.

For `CCC(CC)C(=O)N1CC(=O)Nc2ccc(C)cc2C1c1ccccc1` (centres unmarked), the “hERG current change (%, negative = inhibition) at 10uM” value is listed as -38.1%.

For the compound `CS(=O)(=O)N1CCC(C(=O)Nc2ccc(C(F)(F)F)cc2)CC1`, the “hERG current change (%, negative = inhibition) at 10uM” value was 12.4%.

In the case of `CCN(CC)S(=O)(=O)c1ccc(N(C)C)c(NC(=O)CSCc2c(C)noc2C)c1`, the “hERG current change (%, negative = inhibition) at 10uM” value is recorded as -60.4%.

`CN(C)c1ccc(CN(C(=O)c2cc3ccccc3oc2=O)C2CCS(=O)(=O)C2)cc1` (centres unmarked): the “hERG current change (%, negative = inhibition) at 10uM” value is given as -11.8%.

For the compound `Cc1ccc(SCC(=O)NCCc2ccc(F)cc2)cc1`, the “hERG current change (%, negative = inhibition) at 10uM” value is -0.26%.

With `CCn1nc(C(=O)N2CCN(Cc3nc4ccccc4s3)CC2)c2ccccc2c1=O`, the “hERG current change (%, negative = inhibition) at 10uM” value is -68.9%.

In the case of `COc1ccc(/C=N/NC(=O)c2cccnc2)cc1CN1CCc2ccccc2C1`, the “hERG current change (%, negative = inhibition) at 10uM” value is given as -17.9%.

These data come from PMC4336329 (PLoS ONE, 2015).
